Measured values from PubChem BioAssay AID1159580 (chemical genetic matrix, 2015).
Where “and” joins values, the source holds several entries; their conditions need not be identical. Equal entries are not always repeated. In all, about 5,500 compounds went through this assay and about 2,000 (36%) were called active. Inconclusive results (about 18%) are left out. No stated cut-off is given here; in the data, active means normalized growth mostly below about 0.91 (no sharp cut-off); inconclusive means no clear call, values can overlap the other calls; inactive means mostly above about 0.92. The list shows a part of the results.

Test: chemical genetic growth profiling, strain panel (AID 1159580);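 further: tested at 20 µM; growth read once vehicle control cultures reached saturation at 30 °C; 1 = growth at the plate median or of vehicle wells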
Conditions: S. cerevisiae deletion strains, growth OD

Measured: normalized growth

O=C(O)CCC(=O)c1ccc(-c2ccccc2)cc1
0.994 (inactive) and 0.66 (active): locus YHR030C, strain SLT2, stronger effect = lower value
active: locus YDR137W, strain rgp1, stronger effect = lower value 0.793 | locus YGL078C, strain dbp3, stronger effect = lower value 0.842 | locus YHR079C, strain IRE1, stronger effect = lower value 0.739 | locus YJR066W, strain TOR1, stronger effect = lower value 0.706
inactive: locus YAL013W, strain DEP1, stronger effect = lower value 0.985 | locus YAL021C, strain ccr4, stronger effect = lower value 1.01 | locus YAL026C, strain drs2, stronger effect = lower value 0.976 | locus YAL030W, strain snc1, stronger effect = lower value 0.991 | locus YBL061C, strain skt5, stronger effect = lower value 0.989 | locus YBR009C, strain hhf1, stronger effect = lower value 0.998 | locus YBR021W, strain FUR4, stronger effect = lower value 0.964 | locus YBR023C, strain chs3, stronger effect = lower value 0.983 | locus YBR171W, strain sec66, stronger effect = lower value 0.983 | locus YBR229C, strain ROT2, stronger effect = lower value 0.986 | locus YBR231C, strain swc5, stronger effect = lower value 0.981 | locus YBR279W, strain paf1, stronger effect = lower value 0.975 | locus YCL011C, strain gbp2, stronger effect = lower value 1 | locus YCL016C, strain dcc1, stronger effect = lower value 0.999 | locus YCL029C, strain bik1, stronger effect = lower value 0.934 | locus YCL069W, strain vba3, stronger effect = lower value 0.983 | locus YCR088W, strain abp1, stronger effect = lower value 1.01 | locus YDL005C, strain med2, stronger effect = lower value 0.991 | locus YDL035C, strain GPR1, stronger effect = lower value 0.989 | locus YDL040C, strain nat1, stronger effect = lower value 0.986 | locus YDL074C, strain BRE1, stronger effect = lower value 0.957 | locus YDL101C, strain DUN1, stronger effect = lower value 0.959 | locus YDL134C, strain PPH21, stronger effect = lower value 0.972 | locus YDL185W, strain tfp1, stronger effect = lower value 0.962 | locus YDL192W, strain arf1, stronger effect = lower value 0.971 | locus YDR001C, strain nth1, stronger effect = lower value 0.982 | locus YDR069C, strain doa4, stronger effect = lower value 0.986 | locus YDR101C, strain arx1, stronger effect = lower value 0.964 | locus YDR150W, strain NUM1, stronger effect = lower value 0.99 | locus YDR159W, strain sac3, stronger effect = lower value 1.02 | locus YDR162C, strain NBP2, stronger effect = lower value 0.986 | locus YDR195W, strain ref2 0.929 | locus YDR297W, strain sur2, stronger effect = lower value 0.99 | locus YDR318W, strain mcm21, stronger effect = lower value 0.963 | locus YDR334W, strain swr1, stronger effect = lower value 0.977 | locus YDR335W, strain msn5, stronger effect = lower value 0.953 | locus YDR388W, stronger effect = lower value 0.958 | locus YDR392W, strain spt3, stronger effect = lower value 1.02 | locus YDR502C, strain sam2, stronger effect = lower value 0.987 | locus YEL003W, strain gim4, stronger effect = lower value 0.954 | locus YEL037C, strain rad23, stronger effect = lower value 0.97 | locus YEL061C, strain CIN8 (second series), stronger effect = lower value 0.978 | locus YEL061C, strain CIN8, stronger effect = lower value 0.998 | locus YER015W, strain faa2, stronger effect = lower value 0.991 | locus YER016W, strain bim1, stronger effect = lower value 0.995 | locus YER110C, stronger effect = lower value 0.973 | locus YER111C, strain swi4, stronger effect = lower value 0.988 | locus YER155C, strain BEM2 (second series), stronger effect = lower value 0.958 | locus YER155C, strain BEM2, stronger effect = lower value 0.986 | locus YER167W, strain BCK2, stronger effect = lower value 0.987 | locus YFR010W, strain ubp6, stronger effect = lower value 0.986 | locus YGL086W, strain mad1, stronger effect = lower value 0.985 | locus YGL167C, strain pmr1, stronger effect = lower value 0.969 | locus YGL173C, strain kem1, stronger effect = lower value 0.965 | locus YGL227W, strain vid30, stronger effect = lower value 1 | locus YGL240W, strain doc1, stronger effect = lower value 0.929 | locus YGL248W, strain PDE1, stronger effect = lower value 0.98 | locus YGL253W, strain hxk2, stronger effect = lower value 0.972 | locus YGR078C, strain PAC10, stronger effect = lower value 0.96 | locus YGR135W, strain pre9, stronger effect = lower value 0.946 | locus YGR229C, strain SMI1, stronger effect = lower value 0.986 | locus YGR252W, strain gcn5, stronger effect = lower value 0.861 | locus YHR013C, strain ard1, stronger effect = lower value 1 | locus YHR027C, strain rpn1, stronger effect = lower value 1 | locus YHR079C, strain IRE1 (second series), stronger effect = lower value 0.947 | locus YHR094C, strain hxt1, stronger effect = lower value 0.984 | locus YHR129C, strain ARP1, stronger effect = lower value 0.988 | locus YHR142W, strain chs7, stronger effect = lower value 0.94 | locus YHR200W, strain rpn10, stronger effect = lower value 0.975 | locus YIL066C, strain RNR3, stronger effect = lower value 0.973 | locus YIL073C, strain SPO22, stronger effect = lower value 0.948 | locus YIL125W, strain kgd1, stronger effect = lower value 0.967 | locus YIR030C, strain dcg1, stronger effect = lower value 0.974 | locus YJL092W, strain hpr5, stronger effect = lower value 0.998 | locus YJL095W, strain BCK1 (second series), stronger effect = lower value 0.997 | locus YJL115W, strain asf1, stronger effect = lower value 0.981 | locus YJL129C, strain trk1, stronger effect = lower value 0.915 | locus YJL134W, strain LCB3, stronger effect = lower value 0.99 | locus YJL154C, strain vps35, stronger effect = lower value 0.996 | locus YJL164C, strain tpk1, stronger effect = lower value 0.996 | locus YJL166W, strain qcr8, stronger effect = lower value 0.976 | locus YJL168C, strain set2, stronger effect = lower value 0.972 | locus YJL187C, strain SWE1 (second series), stronger effect = lower value 0.948 | locus YJR043C, strain POL32, stronger effect = lower value 0.937 | locus YJR075W, strain HOC1, stronger effect = lower value 0.963
0.971 (inactive) and 0.676 (active): locus YJL095W, strain BCK1, stronger effect = lower value
